# Sampled rows, rich in hits. Any-hit rate of the full collection: about 4.1%.
# Env fusion inh = blocks HIV Env-driven cell-cell fusion; AID 651610; inhibition, % at 12.3 µM; HeLa-JRFL Env/CEM21 cell fusion, luciferase; hit rate 1.1% among 360,000;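 active = mean replicate inhibition score of at least 50 and every replicate individually at or above 50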;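 also: 0% = plate neutral controls and 100% = maraviroc near 300 nM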
# PglD inh = inhibitors of Campylobacter jejuni PglD acetyltransferase; purified PglD enzyme, DTNB colorimetric CoA detection; inhibition, % at 12.5 µM; hit rate 0.098% among 360,000; AID 602405; in the data active = inhibition above about 16%, passing the limit was not always enough
# ALR inh = human ALR oxidase inhibition via reduced H2O2; inhibition, % (concentration not given with the values); purified ALR, DTT oxidation, H2O2 HRP-luminol luminescence; P55789; AID 485317; hit rate 3.8% among 290,000;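 active = mean replicate inhibition above about 79%, with every replicate also reaching it, limit read from the data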
# CASP6 VEID inh = caspase-6 (human) enzyme inhibition | purified caspase-6, Z-VEID-R110 cleavage fluorescence | inhibition, % at 12.5 µM | AID 686996 | P55212 | hit rate 0.53% among 350,000;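 active = mean inhibition across replicates at least about 35%, with every replicate also reaching that limit, limit read from the data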;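 also: 0% = median of neutral control wells and 100% = no fluorescence left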
# NSD2 HMT inh = NSD2 (human) methyltransferase inhibition | O96028 | NSD2 peptide methylation, AlphaScreen, 120 min | inhibition, % at 12.5 µM | hit rate 0.54% among 310,000; in the data active = inhibition above about 50%
# Target sequence (O96028 whole entry, looked up): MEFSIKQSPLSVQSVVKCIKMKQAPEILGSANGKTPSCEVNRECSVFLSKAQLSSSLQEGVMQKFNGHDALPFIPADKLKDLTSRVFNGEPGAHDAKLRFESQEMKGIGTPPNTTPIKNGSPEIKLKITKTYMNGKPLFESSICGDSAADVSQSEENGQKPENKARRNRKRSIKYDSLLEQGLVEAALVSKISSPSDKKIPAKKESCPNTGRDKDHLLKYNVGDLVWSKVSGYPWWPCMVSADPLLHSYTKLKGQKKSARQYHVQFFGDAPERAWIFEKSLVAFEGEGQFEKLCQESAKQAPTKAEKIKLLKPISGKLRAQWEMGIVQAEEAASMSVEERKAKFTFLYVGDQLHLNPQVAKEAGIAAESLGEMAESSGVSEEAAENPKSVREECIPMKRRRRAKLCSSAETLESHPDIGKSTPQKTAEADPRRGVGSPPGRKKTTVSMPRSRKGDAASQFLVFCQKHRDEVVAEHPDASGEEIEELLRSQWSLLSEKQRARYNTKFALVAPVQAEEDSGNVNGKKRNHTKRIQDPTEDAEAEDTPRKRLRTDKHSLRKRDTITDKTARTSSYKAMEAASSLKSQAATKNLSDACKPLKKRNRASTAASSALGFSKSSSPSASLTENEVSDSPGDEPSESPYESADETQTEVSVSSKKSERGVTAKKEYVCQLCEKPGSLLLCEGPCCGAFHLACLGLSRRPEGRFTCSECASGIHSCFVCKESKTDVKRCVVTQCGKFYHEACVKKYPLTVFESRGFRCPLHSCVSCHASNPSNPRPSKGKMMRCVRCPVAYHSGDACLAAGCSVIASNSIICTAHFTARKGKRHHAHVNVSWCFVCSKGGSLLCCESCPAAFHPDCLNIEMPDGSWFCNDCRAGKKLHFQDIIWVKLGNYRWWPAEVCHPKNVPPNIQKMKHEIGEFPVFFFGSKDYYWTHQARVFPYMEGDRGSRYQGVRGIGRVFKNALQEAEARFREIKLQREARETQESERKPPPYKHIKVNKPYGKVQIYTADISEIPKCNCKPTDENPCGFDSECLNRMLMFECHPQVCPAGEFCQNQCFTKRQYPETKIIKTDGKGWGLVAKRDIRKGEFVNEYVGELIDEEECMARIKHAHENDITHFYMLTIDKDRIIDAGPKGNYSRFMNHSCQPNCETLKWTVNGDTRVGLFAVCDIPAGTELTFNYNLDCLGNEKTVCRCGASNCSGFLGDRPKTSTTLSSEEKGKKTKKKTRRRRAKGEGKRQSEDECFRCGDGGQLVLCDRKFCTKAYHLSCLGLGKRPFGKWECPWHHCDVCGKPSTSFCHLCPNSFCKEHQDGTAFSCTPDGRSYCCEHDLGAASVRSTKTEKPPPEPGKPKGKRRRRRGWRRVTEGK
# CFTR F508del cor = CFTR F508del correction in bronchial cells; CFBE cells, YFP halide quenching; stimulated with forskolin plus potentiator P3; % fluorescence drop versus neutral controls; hit rate 0.36% among 350,000; AID 720511; activity (quench increase), % at 7.58 µM;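 active = mean added fluorescence quench of at least 8% versus neutral control, with both replicates also reaching 8%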;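 also: cells transiently co-express mutant CFTR-F508del with the halide-sensitive YFP; corrector assay measuring rescue of mutant channel to the surface after 24 h compound exposure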
# An asterisk follows results filed as active; x = no result given; [ ] = dose if it differs, or a comment.
SMILES,Env fusion inh,PglD inh,ALR inh,CASP6 VEID inh,NSD2 HMT inh,CFTR F508del cor
CCC(=O)Nc1ccc2c(c1)C(=O)N(C)C[C@@H](OC)[C@@H](C)CN(Cc1ccccc1)[C@@H](C)CO2,11[16.7 µM],2,x,1,x,-2
COc1ccc(C(=O)NCC(c2cccnc2)N2CCN(c3ccccc3)CC2)cc1OC (stereo unspecified),11,1,98*,-2,x,-1
O=C(C1CCOCC1)N1CC(=O)N2[C@H](C1)[C@H](c1ccc(/C=C/c3ccccc3)cc1)[C@@H]2CO,x,x,x,3,x,2
CCC(=O)N(C)C[C@@H]1Oc2cc(C#CC3(O)CCCC3)ccc2S(=O)(=O)N([C@H](C)CO)C[C@H]1C,-9[16.7 µM],1,x,-4,x,-2
O=C(c1ccncc1)N1CC(=O)N2[C@H](CO)[C@H](c3ccc(/C=C/c4ccccc4)cc3)[C@@H]2C1,x,x,x,0,x,2
COc1cc(/C=N/NC(=S)NCCN2CCOCC2)ccc1O,-11,-4,99*,x,0,x
O=C1[C@H](Cc2ccccc2)NCCCC[C@H](c2ccc(Cl)cc2)N1Cc1ccccc1,86*,2,x,-1,x,0
COc1cc(/C=N/NS(=O)(=O)c2ccc(Br)cc2)ccc1O,x,4,99*,-1,2,0
Oc1[nH]c2ccccc2c1N=Nc1nc2ccccc2s1,-294,0,88*,x,3,x
Cc1onc(-c2ccccc2)c1C(=O)Nc1cc(C(F)(F)F)ccc1N1CCOCC1,-77,4,-3,x,-3,x
CC(=O)Nc1ccc(NC(=O)C(C)OC(=O)c2ccc3c(c2)OCCO3)cc1 (stereo unspecified),-5,-4,x,-1,0,0
CCOC(=O)[C@@H](C)N(Cc1ccc(OC)cc1)S(=O)(=O)N(Cc1ccccc1)[C@H](C(=O)OC)C(C)C,92*,-3,11,4,x,-1
O=C(c1ccccn1)N1CC(=O)N2[C@@H](CO)[C@@H](c3ccc(C#CCc4ccccc4)cc3)[C@@H]2C1,x,x,x,1,x,-6
C[C@H]1CCCCO[C@@H](CN(C)C(=O)NC2CCCCC2)[C@@H](C)CN([C@@H](C)CO)C(=O)c2cc(NC(=O)c3ccccc3)ccc2O1,6[16.7 µM],-1,x,x,x,4
N#Cc1ccccc1Cn1c(=O)n(Cc2ccc(C(=O)NCc3ccco3)cc2)c(=O)c2sccc21,43,-4,94*,3,x,1
Cc1sc2ncnc(N3CCN(S(=O)(=O)c4ccc(Br)cc4)CC3)c2c1C,78*,0,x,1,2,1
FC(F)(F)c1cnc(NNC(=S)Nc2ccc(Cl)cc2)c(Cl)c1,55*,x,98*,x,-3,x
COC(=O)/C(=N/Nc1ccccc1C)N1CCCc2ccccc21,-8,x,98*,x,0,x
CNC(=S)N(CCc1c(C)[nH]c2ccc(F)cc12)Cc1cccnc1,9,3,97*,-21,20,5
CC(C)c1ccc(NC(=O)C2CCCN(S(=O)(=O)c3cnc[nH]3)C2)cc1 (stereo unspecified),-13,0,91*,3,x,-1
Cc1cc(-c2n[nH]c(=S)n2/N=C/c2cccc(O)c2)n[nH]1,-2,2,96*,4,x,0
COc1ccc(CN(C)C[C@@H]2Oc3ccc(NC(=O)C4CC4)cc3CC(=O)N([C@H](C)CO)C[C@H]2C)cc1,-31[16.7 µM],0,x,0,x,2
CO[C@@H]1CN(C)C(=O)c2ccc(NC(=O)Cc3ccccc3)cc2OC[C@H](C)NC[C@@H]1C,7[16.7 µM],1,x,1,x,1
COc1ccc(CN(C)C[C@H]2OCCCC[C@@H](C)Oc3ccc(NC(=O)Nc4ccccc4)cc3C(=O)N([C@H](C)CO)C[C@H]2C)cc1,16[16.7 µM],-2,x,x,x,-2
CCc1ccc(-c2cn3nc(C)c(C)nc3n2)cc1,76*,1,1,x,-2,x
SMILES,Env fusion inh,PglD inh,ALR inh,CASP6 VEID inh,NSD2 HMT inh,CFTR F508del cor
CCOc1ccc(N(C(=O)/C=C/C(=O)Nc2cc(C)on2)C(C(=O)NC2CCCC2)c2ccccc2C)cc1 (stereo unspecified),x,3,-9,6,6,1
Nc1ccccc1SCc1cn2ccccc2n1,-13,x,24,-1,-1,-4
COc1cc(/C=C(\CC(=O)O)c2nc3ccccc3s2)ccc1OCC(=O)Nc1ccccc1F,-39,-1,x,4,6,18*
O=C(CSc1nc2ccccc2s1)Nc1cc(C(=O)O)cc(C(=O)O)c1,11,x,99*,-1,6,0
Cc1noc(C)c1NC(=O)N(C)C[C@H]1OCCCC[C@@H](C)Oc2ccc(NS(=O)(=O)c3ccccc3)cc2C(=O)N([C@H](C)CO)C[C@H]1C,-22[16.7 µM],-1,x,2,x,-1
CC(=O)c1ccc(Nc2c([N+](=O)[O-])ccc3nonc23)cc1,-6,-4,-32,-1,-2,0
CN(C)CCCNC(=O)C[C@@H]1CC[C@@H]2[C@H](COc3ccc(NC(=O)C4CCC4)cc3C(=O)N2C)O1,x,-1,x,-28,x,0
CN1CCN(C(=O)C[C@@H]2C[C@H]3c4cc(NS(C)(=O)=O)ccc4O[C@H]3[C@@H](CO)O2)CC1,20[16.7 µM],0,x,5,x,5
O=C(C[C@@H]1CC[C@H](NC(=O)c2cccnc2)[C@H](CO)O1)NCc1ccncn1,0[16.7 µM],1,x,0,x,1
C[C@H](CO)N1C[C@H](C)[C@H](CN(C)CC2CC2)OCCCC[C@H](C)Oc2ccc(NC(=O)Nc3ccc(C(F)(F)F)cc3)cc2C1=O,x,x,x,-1,x,1
O=C(NCC(c1ccco1)N1CCN(c2ccccc2)CC1)OCc1ccccc1 (stereo unspecified),-4,x,23,0,0,-1
O=[N+]([O-])c1cccc(COc2cccc(CN3CCCC3)c2)c1,60*,3,x,-2,x,5
COc1ccc2c3c(n(C)c2c1)[C@@H](CO)N(C(=O)Nc1ccc(F)cc1)CC31CCN(Cc2ccccc2F)CC1,x,x,x,11,x,4
O=C(C[C@@H]1CC[C@@H](NC(=O)C2CCOCC2)[C@@H](CO)O1)Nc1ccc(-c2ccccc2)cc1,-333[16.7 µM],-1,x,0,x,0
Cc1cc(C)nc(NC(=O)c2ccc(COc3ccccc3Cl)cc2)c1,-2,7,97*,-6,-3,-2
Cc1ccccc1-c1nc(CS(=O)CC(=O)NC2CC2)c(C)o1 (stereo unspecified),0,4,99*,0,0,2

# Screening results: PubChem, Broad Institute
